High-throughput results (PubChem BioAssay)
In the library only some 0.88% were active in any assay of this set; here they are far more common.
APEX1 inh – APE1 (human) endonuclease inhibition | hit rate 0.35% among 350,000 | AID 2517 | Potency, µM (series often up to 65.8 µM), without a hit: at the top dose activity change, negative = inhibition, most hits filed as inhibitors | P27695 | recombinant APE1, TAMRA/BHQ-2 abasic DNA cleavage fluorescence;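 note: plate controls were vehicle for no effect and reference inhibitor for full effect; nearly all actives have a fitted effect of over 55% in size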
Target sequence (P27695 whole entry, looked up): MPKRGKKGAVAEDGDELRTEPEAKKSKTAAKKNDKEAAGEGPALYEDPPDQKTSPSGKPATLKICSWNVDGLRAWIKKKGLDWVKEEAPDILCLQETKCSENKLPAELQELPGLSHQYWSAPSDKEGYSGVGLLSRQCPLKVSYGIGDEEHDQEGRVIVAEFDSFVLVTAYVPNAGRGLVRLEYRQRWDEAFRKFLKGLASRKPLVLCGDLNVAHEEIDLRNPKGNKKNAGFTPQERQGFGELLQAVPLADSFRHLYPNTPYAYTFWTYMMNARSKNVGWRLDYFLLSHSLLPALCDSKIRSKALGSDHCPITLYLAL
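0.75 nM APE1 + cpd, 15 min RT; start w/ 50 nM TAMRA/BHQ-2 THF-abasic dsDNA; kinetic fluor 525/598 nm ×3 reads @60 s; Δ(read3−read1); normalized to DMSO and NSC13755 control wells.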
GCN5L2 inh – inhibitors of human GCN5L2 histone acetyltransferase; GCN5L2 HAT assay, ThioGlo1 CoA-SH fluorescence; Q92830; AID 504327; Potency, µM (series often up to 58.9 µM), for inactives: at the highest dose activity change, negative = inhibition, hits mostly inhibitors; hit rate 0.21% among 390,000; note: % is set by controls: 0 for no effect and ±100 for the full control effect
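Preincubate 20nM GCN5L2 with compound 15 min, RT → add 50uM ThioGlo1 + 75uM H3(1-25) + 70uM acetyl-CoA → read fluorescence 0 and 20 min. Primary qHTS; fluorescent artifacts likely.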
BLM inh – Bloom syndrome helicase (human) inhibition. P54132. recombinant BLM DNA unwinding, fluorescence dequenching. Potency, µM (highest dose often 56.1 µM), without a hit: at the highest dose activity change, negative = inhibition, actives largely listed as inhibitors. hit rate 0.2% among 350,000;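 note: plate controls were vehicle for no effect and no enzyme for full effect; nearly all actives have a fitted effect of over 35% in size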
WRN inhibitor – inhibitors of human WRN helicase. Q14191. WRN helicase unwinding, fluorescent forked duplex, kinetic. Potency, µM (highest dose often 114 µM), inactives show top-dose activity change, negative = inhibition, most hits filed as inhibitors. hit rate 0.46% among 360,000; note: % is set by controls: 0 for no effect and ±100 for the full control effect; nearly all actives have a fitted effect of over 55% in size
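Kinetic fluorescence helicase assay: unwinding of a quenched forked DNA duplex (100 nM final) with 2 mM ATP final raises red fluorescence (525/598 nm). Compounds sat 15 min at room temperature with 20 nM WRN beforehand.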
ERG-DNA inh – ERG Ets/DNA interaction inhibition; fluorescence polarization, His-ERG Ets domain / labelled DNA; Potency, µM (titrated, usually from 76.9 µM), for inactives: at the top dose FP activity, negative = inhibition, hits mostly inhibitors; hit rate 0.028% among 370,000; AID 624246; active = well fitted inhibition curve with a large enough effect in the polarisation, with a control signal flat; inconclusive = small, poorly fitted or top-dose-only effect, or effect the other way, or a change in a side signal; inactive = no such curve, though single readings can be large or run the other way; the % refers to the polarisation;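 note: polarization taken with two DNA probes labelled with fluorescein and Texas red; % of control where 0% means no effect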
Target sequence (P11308 whole entry, looked up, the tested form may be a part): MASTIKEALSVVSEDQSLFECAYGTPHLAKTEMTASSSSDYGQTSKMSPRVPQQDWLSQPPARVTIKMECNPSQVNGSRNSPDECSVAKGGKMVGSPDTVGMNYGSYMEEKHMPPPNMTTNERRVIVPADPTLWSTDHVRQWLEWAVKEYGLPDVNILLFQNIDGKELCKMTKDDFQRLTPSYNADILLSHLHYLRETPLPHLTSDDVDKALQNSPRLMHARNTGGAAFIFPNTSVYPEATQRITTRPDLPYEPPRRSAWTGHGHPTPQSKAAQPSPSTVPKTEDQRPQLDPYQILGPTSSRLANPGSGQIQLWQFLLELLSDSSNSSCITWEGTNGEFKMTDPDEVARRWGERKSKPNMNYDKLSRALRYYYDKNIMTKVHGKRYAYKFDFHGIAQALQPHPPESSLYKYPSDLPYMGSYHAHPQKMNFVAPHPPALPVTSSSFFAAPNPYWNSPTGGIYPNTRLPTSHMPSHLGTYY
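His-tagged ERG Ets domain (1 uM in the protein solution; 300mM KCl, 50mM Tris-HCl, 1mM EDTA, 1mM DTT, pH 7.5) received compound, then a probe mix of 5 nM fluorescein-DNA and 100nM Texas-615-DNA. Fluorescence polarization was read for both dyes.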
RECQ1 inh – inhibitors of human RECQ1 DNA helicase. P46063. RECQ1 DNA unwinding, red fluorescence kinetic read. Potency, µM (titrated, usually from 57.3 µM), without a hit: top-dose activity, negative = inhibition, most hits filed as inhibitors. hit rate 0.54% among 240,000. AID 2549;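 note: plate controls were vehicle for no effect and no enzyme for full effect; nearly all actives have a fitted effect of over 30% in size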
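50 nM RECQ1T1 preincubated 15 min with compound in Tris pH 8.0 buffer with MgCl2, DTT, Tween-20 and 2.5 ug/ml poly(dI-dC); started with 200 nM TAMRA/BHQ-2 forked duplex and 2 mM ATP. Unwinding read as fluorescence (525/598 nm), two reads 2 h apart.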
Starred values were filed as active, the others as inactive; i = inactive; ? = inconclusive; nt = not tested or not shown; ! = repeats disagree; [ ] = another dose, or the depositor's remark. Unless noted, calls come from the whole dose curve; as a rule, active = well fitted curve in the direction sought with a large enough effect; inconclusive = small, poorly fitted or top-dose-only effect, or another doubt; inactive = no such curve, though single readings can be large; an effect the other way counts as inactive or inconclusive. Potency is the fitted concentration of half-maximal effect.

SMILES	APEX1 inh	GCN5L2 inh	BLM inh	WRN inhibitor	ERG-DNA inh	RECQ1 inh
OCCC1CN(CCCn2cccn2)CCN1C1CCCCC1 (centres undefined)	0.1%	25.1µM*	-2.2%	-28.0%	-0.1%	-11.2%
CCOc1cc2c(cc1OCC)C(CC(=O)OC)N(C(=O)Nc1cc(OC)ccc1OC)CC2 (centres undefined)	nt	-1.1%	-1.7%	nt	3.1%	nt
Cc1cc(=O)cc(C)n1-c1ccc(Br)cc1	-11.1%	-2.6%	0.7%	15.8µM*	10.9%	i
COc1ccccc1N1CCN(S(=O)(=O)c2c(C)sc3ncn(CC(=O)N(C)c4ccc(C(C)C)cc4)c(=O)c23)CC1	nt	-14.8%	-8.3%	nt	2.6%	nt
CC1(C)CC(=O)C2=C(C1)NC1=C(C(=O)c3ccccc31)C2c1ccc(Cl)cc1 (centres undefined)	8.0%	-6.0%	-8.7%	-1.5%	4.1%	-0.9%
O=C(Nc1nc(-c2cccs2)c(-c2ccccc2)s1)c1ccco1	?	-12.5%	-20.6%	-6.7%	7.3%	-4.5%
CCc1ccc(C(=O)c2cn(CC(=O)Nc3ccc4c(c3)OCO4)c3ccc(OC)cc3c2=O)cc1	nt	-27.1%	14.1µM*	nt	4.8%	nt
Cc1cccn2c(=O)c3cc(C(=O)NCc4ccco4)c(=N)n(C4CCCCC4)c3nc12	16.8µM*	-4.1%	47.1%	-11.5%	1.0%	nt
O=C(O)CCc1ccc(-c2cccs2)n1CCc1ccccc1	0.8%	-24.6%	-19.0%	-6.8%	-4.3%	i
O=C(O)CCS(=O)(=O)c1cccc2cccnc12	1.4%	?	-3.3%	4.6%	4.6%	-12.7%
Oc1ccc2c(c1)OCO2	0.7%	nt	nt	nt	nt	-2.6%
O=C1NN(c2ccccc2)C(=O)/C1=C/c1ccc(Sc2cccc3ccccc23)o1	-2.2%	0.4%	?	?	8.2%	20µM*
S=C1NC2(CCCCC2)NN1c1ccccc1	-6.5%	17.8µM*	-3.2%	2.3%	-14.2%	-1.7%
Cc1cc2c(cc1S(=O)(=O)NCc1ccccc1)OCC(=O)N2	14.7%	25.1µM*!	-1.4%	6.1%	-14.1%	nt
COC1=C(Br)C(=O)c2nc(C)ccc2C1=O	nt	nt	nt	50.1µM*	nt	nt
C#CCOCCOCCOCCNc1nc(N2CCN(C(=O)CCCCCCCCCCNC(=O)Cn3cc(CCCCCN)nn3)CC2)nc(N2CCN(C(=O)CCCCCCCCCCNC(=O)[C@H]([C@@H](C)CC)n3cc(CCCCCN)nn3)CC2)n1	-12.2%	-6.1%	nt	56.2µM*	7.7%	nt
O=C(O)C(Cc1ccccc1)N1C(=O)/C(=C/C=C/c2ccco2)SC1=S (centres undefined)	1.58µM*	8.91µM*	22.4µM*	10µM*	106.6%	2.82µM*
O=C(O)CCCN1C(=O)/C(=C/c2cn(-c3ccccc3)nc2-c2cccs2)SC1=S	?	?	?	50.1µM*	16.4%	?
COCc1cc(C)nc(SCC(=O)c2ccc(O)c(O)c2)c1C#N	2.8%	-3.4%	-3.7%	?	nt	25.1µM*
CC(C)C[C@H](NC(=O)CNC(=O)[C@@H]1CCCN1C(=O)[C@H](CCCNC(=N)N)NC(=O)[C@H](CC(=O)O)NC(=O)[C@@H](NC(=O)[C@H](CC(N)=O)NC(=O)[C@@H](NC(=O)[C@H](CC(=O)O)NC(=O)CNC(=O)[C@@H](NC(=O)[C@@H](NC(=O)[C@H](C)NC(=O)[C@@H](N)CCC(N)=O)[C@@H](C)O)C(C)C)C(C)C)[C@@H](C)O)C(=O)N[C@@H](CC(C)C)C(=O)N[C@@H](CC(=O)O)C(=O)N[C@@H](CC(C)C)C(=O)N[C@@H](CCCCN)C(=O)O	-10.1%	-1.4%	0.2%	nt	nt	-2.9%
O=C1NN(c2ccccc2)C(=O)/C1=C/c1ccc(-c2ccc(C(=O)O)cc2)o1	-32.2%	?	-7.3%	50.1µM*	-1.5%	nt
COc1c(C)c2c(c(O)c1C/C=C(\C)CCC(=O)OCCN1CCOCC1)C(=O)OC2	-3.5%	nt	nt	nt	nt	nt
CC(=O)Nc1ccc2c(c1)Cc1cc(N3C(=O)C=CC3=O)ccc1-2	nt	nt	nt	35.5µM*	21.4%	nt
c1coc(-c2nc(-c3ccco3)c(-c3ccco3)nc2-c2ccco2)c1	1.41µM*	?	14.1µM*	20µM*	-3.1%	3.98µM*
CC[C@@H](C)CCCCC(=O)N[C@@H](CCNCS(=O)(=O)O)C(=O)N[C@H](C(=O)N[C@@H](CCNCS(=O)(=O)O)C(=O)N[C@H]1CCNC(=O)[C@H]([C@@H](C)O)NC(=O)[C@H](CCNCS(=O)(=O)O)NC(=O)[C@H](CCNCS(=O)(=O)O)NC(=O)[C@H](CC(C)C)NC(=O)[C@@H](CC(C)C)NC(=O)[C@H](CCNCS(=O)(=O)O)NC1=O)[C@@H](C)O	9.4%	nt	nt	nt	nt	nt
SMILES	APEX1 inh	GCN5L2 inh	BLM inh	WRN inhibitor	ERG-DNA inh	RECQ1 inh
CC1(C)SC(=S)N(/N=C/c2ccc(O)cc2)C1N(O)C(=O)Nc1ccc([N+](=O)[O-])cc1 (centres undefined)	-4.8%	-4.0%	-10.5%	-7.5%	5.3%	-5.7%
O=C(NCc1ccco1)c1cccn2c(=O)c3cc4ccccc4cc3nc12	?	-5.7%	20µM*	nt	nt	?
CCOc1ccc(C(=O)Cn2c(=O)n3nc(CCn4nc(C)cc4C)nc3c3cc(OC)c(OC)cc32)cc1	nt	-3.8%	0.3%	nt	4.5%	nt
CS(=O)(=O)N1CCN(c2ccc([N+](=O)[O-])c(NCc3ccccc3)c2)CC1	-1.5%	-19.0%	-4.3%	6.2%	5.1%	-12.8%
Nc1c(/C=C2/C=CC(=O)C(O)=C2)c(=O)nc2sc(CC(=O)N3CCCCC3)nn12	1.89µM*	?	28.2µM*	-3.0%	-2.6%	nt
Cc1ccc(NC(=O)CSc2nnc(-c3cccc([S+](=O)([O-])N4CCCC4)c3)n2-c2c(C)cccc2C)cc1	-8.8%	nt	nt	nt	nt	nt
OCC[C@@H]1C[C@H](O)[C@@H](O)[C@@]2(OCCc3cc(Cl)ccc32)O1	nt	nt	nt	1.8%	nt	nt
OC[C@@H]1[C@@H](c2ccc(Cl)cc2)C(c2cccc(Cl)c2)=NN1c1ccccc1	-6.6%	28.2µM*!	-13.2%[75.6 µM]	-1.9%	16.9%	-20.2%[81.1 µM]
CC(=O)c1ccc(NC(=O)C(Cc2ccccc2)NS(=O)(=O)c2ccc3c(c2)CCC(=O)N3)cc1 (centres undefined)	nt	-2.2%	-1.5%	nt	-5.1%	nt
CCN(CC)c1ccc2nc3ccc(N)cc3[n+](-c3ccccc3)c2c1	23.8µM*	-21.2%	nt	4.74µM*	nt	nt
CCCCCCCCCCCCC(O)C(=O)O (centres undefined)	3.0%	-21.1%	0.7%	nt	nt	-8.3%
CCC/C=C(\CCC)C(NS(C)(=O)=O)c1ccccc1 (centres undefined)	1.5%	nt	-3.7%	nt	nt	i
Cc1ccc(/C=C2/C(=O)ON=C2c2ccccc2)o1	1.5%	?	-5.6%	?	17.5%	-20.5%
O=c1c2ccccc2sn1-c1ccc(F)cc1	21.0%	2µM*	nt	-4.6%[11.6 µM]	3.7%	nt
O=C(Oc1cccc(/C=N/Nc2nc(Nc3ccccc3)nc(N3CCOCC3)n2)c1)c1ccco1	7.2%	-11.3%	-7.4%	-5.9%	-0.6%	22.4µM*
CCCCCCCCCCCCCCCCC(C(=O)O)C(O)(CC(=O)O)C(=O)O (centres undefined)	nt	1.12µM*	?	nt	nt	nt
O=c1cc(-c2ccccc2Cl)oc2c(NS(=O)(=O)c3cc(Cl)cc(Cl)c3O)ccc(O)c12	0.2%[50.4 µM]	31.6µM*	?	?	-0.3%	?
COc1ccc(CN(CCC(c2ccc(F)cc2)C2CCOC(C)(C)C2)C(=O)c2ccco2)cc1 (centres undefined)	10.5%	-18.8%	-6.6%	-9.8%[57.1 µM]	3.8%	25.1µM*
CC(C)(C)[C@H]1C=C(C(=O)Nc2ccccc2)O[C@@H](OCc2ccc(CO)cc2)C1	-5.4%	-7.5%	-11.5%	-2.4%	-10.1%	28.2µM*
Cc1c(C(=O)O)cnc2c([N+](=O)[O-])cnn12	-8.5%	-1.0%	2.1%	79.4µM*	14.7%	-3.4%
CCCCC(=O)N(Cc1ccc(-c2ccccc2-c2nn[nH]n2)cc1)[C@@H](C(=O)O)C(C)C	-4.1%	nt	nt	nt	nt	nt
O=C(NCc1ccco1)c1cc2c(s1)CSC2	?	?	-16.3%	17.8µM*	-0.7%	-26.9%
